HSF-1 act = HSF-1 activators, primary screen, NIH3T3-HGL cells, MG132 stress, luminescence, single point; actives 1.7% (n = 300,000); NIH3T3-HGL HSF-1 luciferase reporter, 8 h; 100% = twice DMSO control signal; AID 504408, 2011; activation, % at 9 µM;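 active = mean replicate activation of at least 50% with a set share of replicates each reaching 50%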;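 note: 0% = median of the neutral control wells and 100% = twice that signal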
S1P4 antagonist = S1P4 receptor antagonists, primary screen, cell-based; S1P4-expressing cells, antagonist mode, reporter read-out; inhibition, % at 4.98 µM; Sphingosine 1-phosphate receptor 4 (Homo sapiens), O95977; AID 1510, 2009; actives 0.26% (n = 220,000); in the data active = inhibition above about 29%;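 note: 0% = wells stimulated with agonist and 100% = vehicle wells without agonist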
Target sequence (O95977 whole entry, looked up): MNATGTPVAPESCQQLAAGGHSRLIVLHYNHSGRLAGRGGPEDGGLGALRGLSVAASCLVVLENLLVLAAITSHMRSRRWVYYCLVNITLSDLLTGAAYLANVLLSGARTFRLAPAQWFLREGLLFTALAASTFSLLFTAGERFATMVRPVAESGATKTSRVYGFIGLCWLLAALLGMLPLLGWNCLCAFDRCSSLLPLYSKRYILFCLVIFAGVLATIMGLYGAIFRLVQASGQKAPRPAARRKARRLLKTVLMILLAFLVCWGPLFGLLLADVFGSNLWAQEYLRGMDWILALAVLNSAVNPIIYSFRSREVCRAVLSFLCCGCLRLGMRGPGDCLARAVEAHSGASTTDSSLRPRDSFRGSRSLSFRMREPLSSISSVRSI
S1P4 agonist = S1P4 receptor agonists, primary screen, cell-based; S1P4-expressing cell line, agonist reporter assay; activation, % at 4.98 µM; actives 0.35% (n = 220,000); AID 1509, 2009; in the data active = activation above about 11%;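 note: 0% = DMSO vehicle and 100% = reference agonist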
Hsp70 act = Hsp70 transcriptional activators, primary screen, cell-based, HeLa, Hsp70 promoter luciferase, luminescence, 10 µM. HeLa Hsp70 promoter luciferase reporter; scaled: vehicle 0, proteasome-inhibitor control 100%. activation, % at 10 µM. actives 0.04% (n = 200,000);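 active = activation above the mean across all tested compounds plus 3 SD, cutoff set per campaign, cut at about 5.5% in these data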;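 note: 100% = MG132 at 30 µM as the positive control and 0% = DMSO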
HSF1 inh = HSF1 inhibitors in luciferase reporter cells, primary screen, cell-based, NIH3T3, luminescence; AID 2098, 2009; NIH3T3-HGL HSE-luciferase, MG132-induced, luminescence 8 h; stronger effect = lower value; activity change, negative = inhibition, % at 7.5 µM (by protocol); actives 0.77% (n = 300,000);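 active = more than half of replicate wells show activity change below -50%, luminescence cut by over half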;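 note: luciferase reports HSF-1 transcriptional activity via heat shock element; 0% = median of DMSO wells and -100% = zero luminescence signal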
S1P3 antag = S1P3 receptor antagonists, primary screen, cell-based. Sphingosine 1-phosphate receptor 3 (Homo sapiens), Q99500. inhibition, % at 4.98 µM. CHO S1P3 NFAT-BLA reporter, FRET fluorescence, antagonist mode. actives 0.27% (n = 170,000);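 active = inhibition above the plate cutoff, the mean inhibition of test wells on that plate plus 3 SD, cut at about 28% in these data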;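 note: cells challenged with S1P at its EC80 of 0.8 µM; blue over green emission ratio from cleaved BLA substrate after 4 h stimulation; 0% = S1P-stimulated wells and 100% = unstimulated DMSO-only wells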
An asterisk follows results filed as active; . = not tested or not shown. Hits are enriched below; roughly 2.9% of the tested compounds scored in any of these assays.

SMILES	HSF-1 act	S1P4 antagonist	S1P4 agonist	Hsp70 act	HSF1 inh	S1P3 antag
O=C1CC(N(Cc2ccc3c(c2)OCO3)C(=O)Nc2ccc(F)cc2)C(=O)N1c1ccccc1 (stereo not given)	57*	12	1	0	10	20
NC(=O)C1CCN(C2=C(Cl)C(=O)c3ccccc3C2=O)CC1	75*	-7	-3	0	41	.
N#C/C(=C\c1cn(Cc2ccc(F)cc2)c2ccccc12)C(=O)NCc1ccco1	15	-26	2	0	-2	-2
CCOC(=O)c1csc(COc2ccccc2Cl)n1	23	7	0	.	15	-7
COc1ccc(-c2cc(C(=O)NC(Cc3cc4ccccc4[nH]3)C(=O)O)c(C)o2)cc1OC (stereo not given)	-10	-11	-3	0	-7	-22
O=C(c1ccc(-c2ccc([N+](=O)[O-])cc2)o1)N1CCCCC1	87*	-3	3	0	57	1
CN(C)CCNC(=O)/C(=C/c1ccc(-c2cccc(Cl)c2)o1)NC(=O)c1ccccc1	66*	-9	1	0	24	-13
Cc1cc2c(ncn2C)c(NS(=O)(=O)c2ccccc2Cl)c1C	-1	-7	1	0	-5	.
CCOC(=O)C1CCCN(CCC(=O)Nc2cc(C)cc(C)c2)C1 (stereo not given)	-5	-1	1	0	1	0
CC1(C)CC(=O)C2=C(C1)NC(Nc1nc3ccccc3o1)=NC2c1ccccn1 (stereo not given)	2	-6	0	0	-5	-6
O=C(c1ccccc1)C(c1ccccc1)c1ccccc1	16	.	.	.	0	.
ClCC1CSC(=NC23CC4CC(CC(C4)C2)C3)O1 (stereo not given)	59*	4	4	0	30	0
COc1cc2c(cc1OC)/C(=C/C(=O)c1ccccc1)NCC2	-11	.	.	.	-4	.
COc1ccc2oc(C(=O)OCC(=O)Nc3ccc(NC(C)=O)cc3)c(C)c2c1	-2	.	.	.	1	.
COc1ccccc1C(C)NC(=O)c1cc(=O)[nH]c2ccccc12 (stereo not given)	-5	.	.	.	1	.
CC(=O)NCc1ccc(S(=O)(=O)N2CCCN(C)CC2)cc1	22	.	.	.	3	.
CC(C)CC(=O)Nc1ccc2oc(-c3cccnc3)nc2c1	22	4	-1	0	8	-42
COc1ccccc1-n1c(SCC(N)=O)nc2sc3c(c2c1=O)CCC3	13	-5	1	.	-4	-7
Nc1cnn(Cc2ccccc2F)c1	25	3	2	0	16	-10
COc1cccc(N=c2oc3ccc(OC)cc3cc2-c2nc3ccccc3[nH]2)c1	54*	4	1	0	28	.
COc1ccc(C(=O)N2CCN=C2SCc2cccnc2)cc1OC	-75	-23	1	0	-66*	4
C=CCc1cccc(CNc2nc3ccccc3n2CCC)c1O	149*	7	-3	0	102	77*
COc1ccc(CNC(=O)C(c2ccco2)N(C(=O)c2snc(C(N)=O)c2N)c2ccccc2OC)cc1 (stereo not given)	1	.	.	.	4	.
O=C(/C=C/c1ccco1)NC(=S)Nc1ccccn1	58*	-6	-1	0	27	.
CN(c1cccc(NC(=O)Nc2cccc(Cl)c2)c1)S(C)(=O)=O	66*	-1	1	0	36	25
SMILES	HSF-1 act	S1P4 antagonist	S1P4 agonist	Hsp70 act	HSF1 inh	S1P3 antag
CCCn1c(C)cc(C(=O)COC(=O)c2ccc[nH]c2=O)c1C	-74	-3	0	0	-70*	-14
Brc1ccc(CSc2nnc(-c3ccco3)o2)cc1	56*	-17	3	0	36	-2
Cc1ccccc1NC(=O)CC(C)S(=O)(=O)c1ccc2c(c1)NC(=O)CO2 (stereo not given)	62*	.	.	.	17	.
O=C(Nc1cccc(NC(=O)c2ccc([N+](=O)[O-])o2)c1)c1ccco1	93*	.	.	.	66	.
FC(F)(F)c1ccc(Sc2nnc(-c3cccs3)n2CC2CCCO2)nc1 (stereo not given)	58*	-5	-1	0	12	17
COc1cccc(C(=O)Oc2ccccc2/C=C\C(=O)c2cc3ccccc3o2)c1	131*	19	3	0	129	-10
Cc1cc(NCc2ccccn2)nc2ccccc12	15	3	3	0	4	.
O=C(N/N=C1\CC(c2ccccc2)Oc2ccccc21)c1cccnc1 (stereo not given)	13	-6	0	0	12	-6
CC(C)N=c1scc(-c2cccs2)n1/N=C/c1ccc(O)c(O)c1O	.	-14	17*	0	.	-2
Cc1ccc(N2C(=O)NC(NS(=O)(=O)c3ccccc3)(C(F)(F)F)C2=O)cc1 (stereo not given)	-82	.	.	.	-79*	.
Cc1ccc[n+](-c2nc([O-])sc2C=O)c1	.	-3	81*	0	.	-9
CN(CCC#N)C(=O)COC(=O)c1ccc(Cl)cc1O	-18	-13	-1	0	3	-5
O=C(CCC(=O)N1CCN(c2ccc(O)cc2)CC1)c1cccs1	-4	8	0	.	2	-1
COc1ccc2c(c1)CC/C2=N\OC(=O)c1cccc(C)c1	65*	-1	-1	0	27	16
Cc1ccc(N=CC2=C(O)CC(c3ccco3)CC2=O)cc1 (stereo not given)	72*	-3	-1	0	63	.
COc1ccc(NC(=O)CN(Cc2ccccc2)Cc2ccccc2)cc1S(N)(=O)=O	-8	-19	0	0	5	9
C(=N\Nc1nc(N2CCCC2)nc(N2CCCC2)n1)/c1ccncc1	3	-4	0	0	-3	-29
Cc1ccc(-c2n[nH]c(=O)c3ccccc23)cc1S(N)(=O)=O	-15	.	.	.	-6	.
C=CCNC(=O)c1ccc(N(C)S(=O)(=O)c2ccc(OC)cc2)cc1	12	-29	-3	0	2	.
Cc1sc(NC(=O)c2ccc(Br)s2)c(C(N)=O)c1C	61*	5	0	0	38	.
Cc1ccc2nc(N3C(=O)C(O)=C(C(=O)c4ccco4)C3c3cccs3)sc2c1 (stereo not given)	66*	-12	2	1	35	.
CCCNC(=O)NC(=O)CN1CCCC1c1ccc2c(c1)OCCO2 (stereo not given)	2	.	.	.	-4	.
O=C(Nc1ccc2nc3ccccc3nc2c1)c1ccccc1	81*	0	4	0	40	21
CCOC(=O)C1CCN(C(=O)c2ccc(C)c(S(=O)(=O)N3CCCC3)c2)CC1	-1	.	.	.	2	.
COc1cc(/C=C2/NC(=O)N(Cc3ccccc3F)C2=O)cc(OC)c1O	21	-3	0	0	13	-10

Compound activity from PubChem.
